The list is not random: actives were taken first. Their share in the collection is about 28%.
CYP2C9 inhib = human CYP2C9 inhibition | CYP2C9 Supersomes, luciferin-H conversion, luminescence | AID 777 | hit rate 20% among 96,000 | inhibition, % at 5 µM;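 active means blocking of liver enzyme CYP2C9 beyond about 50% at 5 µM, limit read from the data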
Target sequence (P11712 whole entry, looked up): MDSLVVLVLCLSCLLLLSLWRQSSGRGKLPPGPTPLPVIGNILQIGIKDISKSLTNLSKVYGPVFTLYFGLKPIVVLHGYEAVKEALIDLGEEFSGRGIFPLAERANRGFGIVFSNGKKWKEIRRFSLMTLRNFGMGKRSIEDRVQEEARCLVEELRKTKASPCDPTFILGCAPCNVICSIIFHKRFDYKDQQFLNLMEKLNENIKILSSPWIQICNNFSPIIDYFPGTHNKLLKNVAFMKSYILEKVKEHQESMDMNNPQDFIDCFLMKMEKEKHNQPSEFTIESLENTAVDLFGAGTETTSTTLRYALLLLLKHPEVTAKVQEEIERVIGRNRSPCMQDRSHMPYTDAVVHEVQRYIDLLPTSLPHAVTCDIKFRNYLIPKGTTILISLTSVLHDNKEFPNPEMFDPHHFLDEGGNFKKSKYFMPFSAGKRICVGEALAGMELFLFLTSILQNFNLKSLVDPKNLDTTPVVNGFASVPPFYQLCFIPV
CYP2C19 inhib = human CYP2C19 inhibition; CYP2C19 Supersomes, luciferin-H EGE luminescence, 30 min; AID 778; hit rate 21% among 96,000; inhibition, % at 5 µM;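 active means CYP2C19 inhibition above a set limit at 5 µM in the primary screen, cut at about 50% in these data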
CYP2C19 act = activators of human cytochrome P450 2C19 | P33261 | recombinant CYP2C19, luciferin-H EGE luminescence; stronger effect = higher value; 0 = fully inhibited enzyme, 1 = untreated enzyme | activation factor at 5 µM | 96,000 tested, under 10 active;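 active means activation factor of at least 2 at 5 µM in the primary screen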
PTK2B oligo ant = antagonists of human Pyk2 oligomerization; Q14289; Q293 cells, Pyk2 FERM NanoBiT luminescence; stronger effect = lower value; z-score (the deposit names both 25 µM and 10 µM); hit rate 0.83% among 99,000; AID 1347419;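 active means Z-score of -3 or lower, scaled per plate to the spread of control and sample wells; inactive means z-score above -3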;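 further: negative z-score means lost luminescence so less FERM oligomerization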
CYP2C9 act = activators of human CYP2C9; P11712; recombinant CYP2C9, luciferin-H conversion, luminescence; stronger effect = higher value; factor 1 = untreated enzyme, 0 = blocked; activation factor at 5 µM; hit rate 1.4% among 96,000;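 active means activation factor of 2 or more for CYP2C9 at a 5 µM dose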
Large screens that a line does not name were inactive.

CC(C)CC(=O)NC(Nc1ccccc1F)C(Cl)(Cl)Cl (stereo not drawn)	CYP2C9 inhib 58, CYP2C19 inhib 52
CCN(CC)S(=O)(=O)c1ccc(Cl)c(C(=O)Oc2cccc(-c3cnc4ccccc4n3)c2)c1	none
Cc1ccc(NCCC(=O)c2cccc([N+](=O)[O-])c2)cc1	CYP2C19 inhib 94
CCOc1ccc(-c2nnc(SCc3nnc(-c4ccccc4)o3)n2-c2ccccc2F)cc1	none
O=C1c2ccccc2C(=O)N1CCCC(=O)N1CCCc2ccccc21	CYP2C19 inhib 83
Cc1ccc(-c2noc(C3CCCN(C(=O)c4ccccc4)C3)n2)o1 (stereo not drawn)	none
C=CCc1cccc(CNc2nc3ccccc3n2CC)c1O	CYP2C9 act 2.1
Cc1ccccc1NC(=O)C(C#N)Cc1cccnc1 (stereo not drawn)	none
Cc1nnc2n(Cc3ccccc3)c(=O)c3c4c(sc3n12)COC(C(C)C)C4 (stereo not drawn)	none
N#CC(/C(=N/S(=O)(=O)c1cccs1)c1ccccc1)c1nc2ccccc2[nH]1 (stereo not drawn)	CYP2C9 inhib 94.8
O=[N+]([O-])c1ccccc1/C=N/Nc1nnc(-c2ccccc2)c(-c2ccccc2)n1	none (no result: CYP2C9 inhib, CYP2C19 inhib, CYP2C19 act, CYP2C9 act)
Cc1[nH]c2c(C)cccc2c1CCNC(=O)c1ccc2c(c1[N+](=O)[O-])C(=O)c1ccccc1C2=O	CYP2C9 inhib 77, CYP2C19 inhib 61
Cc1cc(C(=O)CSc2nc3ccc(Cl)cc3[nH]2)c(C)n1CC1CCCO1 (stereo not drawn)	CYP2C9 inhib 92, CYP2C19 inhib 96
CC(C)Sc1nc(C(F)(F)F)cc(=O)n1-c1ccccc1	none
COc1ccc(C)cc1S(=O)(=O)N1c2ccccc2CC1C (stereo not drawn)	CYP2C9 inhib 96.1, CYP2C19 inhib 95.6
Cc1cccc(C)c1NC(=O)CSc1nnc(Cn2nnc(-c3ccccc3)n2)n1-c1ccccc1	CYP2C9 inhib 92.2, CYP2C19 inhib 74.5
CCOc1ccc(-n2cc(C(=O)Nc3cccc(Cl)c3)c3cc(OC)c(OC)cc3c2=O)cc1	CYP2C9 inhib 59.4
C=CCn1c(CCC(=O)O)ccc1-c1ccccc1	CYP2C9 inhib 70
CC(C)NC(=O)COC(=O)c1ccc(Oc2ccccc2)cc1	none
CN(C)CCNC(=O)COc1cccc(Cl)c1	CYP2C9 inhib 56, CYP2C19 inhib 72
CCCCNC(=O)Oc1cccc(N2CCCC2=O)c1	none
O=S(=O)(Nc1cccc2ccccc12)N1CCCC1	CYP2C19 inhib 68
CCCCC(=O)Nc1cccc(-c2nn3c(C)nnc3s2)c1	none
CCOc1ccc2nc(SCC(=O)NC(=O)NCc3ccco3)[nH]c2c1	none
COc1ccc(CCNC(=O)Cn2nnc(-c3cccs3)n2)cc1OC	CYP2C9 inhib 55.7
Oc1c(N=Nc2ccccn2)ccc2ccccc12	none
CCC(Sc1nc(N)cc(N)n1)C(=O)O (stereo not drawn)	none
Cc1ccc(S(=O)(=O)c2c(C)cc(C)nc2Oc2cccc(C)c2C)cc1	none
COc1ccc(S(=O)(=O)N2CCCC2C(=O)Nc2nnc(-c3cccnc3)s2)cc1 (stereo not drawn)	CYP2C19 inhib 98.9
CCOC(=O)c1ccc(NC(=O)CCc2ccc(C)o2)cc1	CYP2C9 inhib 55
O=C1c2ccccc2NC(c2ccccn2)N1c1ccc(Cl)cc1 (stereo not drawn)	CYP2C9 inhib 62.9
CS(=O)(=O)Nc1ccc2c3c(cccc13)CC2	CYP2C9 act 2.5
CCOC(=O)N1CCN(C(=O)C(CC(C)C)NC(=O)C2CCCCC2)CC1 (stereo not drawn)	none
Cc1ccc2[nH]c(=O)c(CN(Cc3ccccc3Cl)C(=O)N3CCOCC3)cc2c1	CYP2C9 inhib 71.7, CYP2C19 inhib 82.4
CCOC(=O)c1ccc(NC(=O)COc2ccc(S(=O)(=O)N3CCCC3)cc2)cc1	none
O=C(O)CCCSCC(=O)Nc1ccccc1	none
Nc1ccnn1Cc1cccs1	none (no result: CYP2C9 inhib, CYP2C19 inhib, CYP2C19 act, CYP2C9 act)
Cc1cc(OCC(=O)NCc2nc(-c3ccccc3)no2)c(C)cc1Br	none
COc1cc(CNC2CCCCCC2)cc(OC)c1O	none
CCCCCCC1NC(C(=O)O)CS1 (stereo not drawn)	none
CCOC(=O)N1CCC(NC(=O)c2cc(C(=O)NCC(OC)OC)ccc2CO)CC1	none
CCCC(=O)NC(Nc1ccccc1F)C(Cl)(Cl)Cl (stereo not drawn)	CYP2C9 inhib 57, CYP2C19 inhib 53 (no result: PTK2B oligo ant)
Cc1c(Cc2c(Cl)cccc2Cl)c(=O)ccn1C(C)c1ccccc1 (stereo not drawn)	CYP2C19 inhib 90.1
CSCCC(C(=O)O)N1C(=O)c2ccc(C(=O)O)cc2C1=O (stereo not drawn)	CYP2C19 inhib 87
CCOC(=O)CSC1=C(C#N)C(c2ccc3c(c2)OCO3)CC(=O)N1 (stereo not drawn)	none
Cc1ccccc1N=C(NOCc1ccccc1)c1nonc1N	none (no result: CYP2C9 inhib, CYP2C19 inhib, CYP2C19 act, CYP2C9 act)
CCCc1cc(-c2ccc(O)c(OCC)c2)c(C#N)c(N)n1	CYP2C9 inhib 82, CYP2C19 inhib 90
CCOC(=O)Nc1ccc(C)cc1Br	none
O=C(Cn1nnc(-c2ccncc2)n1)Nc1ccc2c(c1)CCC2	CYP2C9 inhib 75.1, CYP2C19 inhib 91.0
COc1ccc2c(c1)c(=O)oc1cc(OCC(=O)N3CCc4ccccc4C3)ccc12	CYP2C9 inhib 61.4
COc1cccc(-c2nc(CS(=O)CC(=O)O)c(C)o2)c1 (stereo not drawn)	none (no result: PTK2B oligo ant)
CCC(=O)NC(Nc1sc2c(c1C(=O)OC)CCN(C)C2)(C(F)(F)F)C(F)(F)F	none (no result: CYP2C9 inhib, CYP2C19 inhib, CYP2C19 act, CYP2C9 act)
CCCOc1ccc(C2NC(=O)NC2=O)cc1 (stereo not drawn)	none (no result: CYP2C9 inhib, CYP2C19 inhib, CYP2C19 act, CYP2C9 act)
COc1cc(OC)cc(C(=O)NC2=NCCS2)c1	none
Cc1cc(NS(=O)(=O)Cc2ccccc2)no1	none
COc1cccc(NS(=O)(=O)c2ccc(OC)c(OC)c2)c1	CYP2C19 inhib 99.6
Cc1ccc(-c2nc(CS(=O)CC(=O)NC3CCC(C)CC3)c(C)o2)cc1 (stereo not drawn)	CYP2C9 inhib 89, CYP2C19 inhib 67 (no result: PTK2B oligo ant)
Nc1cc(-c2ccc(Cl)cc2)nn1S(=O)(=O)c1ccc(Cl)cc1	none (no result: PTK2B oligo ant)
Cc1ccc(CN(C(=O)c2csnn2)C(C(=O)NC2CCCC2)c2ccc(C)o2)cc1 (stereo not drawn)	none (no result: CYP2C9 inhib, CYP2C19 inhib, CYP2C19 act, CYP2C9 act)
CC(C)CC(NC(=O)C1CCC(C)CC1)C(=O)Nc1ccc2c(c1)OCCO2 (stereo not drawn)	CYP2C9 inhib 52 (no result: PTK2B oligo ant)
CC(=O)c1c(C)[nH]c(C(=O)Nc2cccnc2)c1C	CYP2C9 inhib 52
Cc1ccc(-c2nnn(CC(=O)N(Cc3ccccc3)C(C(=O)NC(C)(C)C)c3ccncc3)n2)o1 (stereo not drawn)	CYP2C19 inhib 50
Cc1c(C)n(C(=O)CN2CCN(c3ccccc3)CC2)c2ccccc12	CYP2C19 inhib 56
CCN(CC)S(=O)(=O)c1ccc(Oc2ccccc2)cc1	CYP2C9 inhib 65.6
COc1ccc(O)c(/C=N/NC(=O)c2ccc(OCc3cccc(Br)c3)cc2)c1	none
CCOc1cccc2cc(C(=O)N3CCc4ccccc43)c(=O)oc12	CYP2C9 act 2.4
COc1cc(/C=N\NC(=O)c2sc(N)nc2C)cc(OC)c1OC	none
CC(C)(C)NC(=O)C(c1ccncc1)N(C(=O)Cn1nnc(-c2cccs2)n1)C1CCCCC1 (stereo not drawn)	CYP2C9 inhib 76, CYP2C19 inhib 69
O=C(CSc1ncnc2c1cnn2-c1ccccc1)Nc1ccccc1	none

Screening results from PubChem.
